Assay [1] concerns PRMT1 (protein arginine N-methyltransferase 1). In words: PRMT1 binders on small-molecule microarrays, primary screen, biochemical, small-molecule microarray, 635 nm fluorescence (AID 1088).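 Further: binding of Prmt1 protein to compounds spotted on small-molecule microarray slides.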 The conditions noted are these: small-molecule microarray binding, higher = more signal.
The nature of assay [2]: yeast growth modulation, basal conditions, primary screen, YJM789 clinical isolate, OD600, 24 h (AID 1089).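 Further: growth of clinical yeast isolate S. cerevisiae YJM 789 seeded 1000 cells per well; test concentration not given here.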 The conditions noted are these: S. cerevisiae YJM789 growth, higher = more signal, called active from +8 up or from −8 down.
The nature of assay [3]: fission yeast growth modulation, primary screen, strain 972, OD600, 24 h, no modulator (AID 1090).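 Further: basal condition with compound alone and no growth modifier present; test concentration not given here.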 The conditions noted are these: S. pombe 972 growth, higher = more signal, called active from +8 up or from −8 down.
Assay [4] in a line: S. cerevisiae growth modulation with rapamycin, primary screen, strain BY4716, OD600, 96 h (AID 1091). Further: test concentration not given here. The conditions noted are these: higher = more signal, called active from +8 up or from −8 down.
For assay [5], the target named is Torsin-1A-interacting protein 2 (Homo sapiens) (UniProt Q8NFQ8). Kind of assay: LULL1 binders on small-molecule microarray, primary screen, cell lysate, human LULL1 lysate, 635/667 nm fluorescence (AID 1092).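 Further: probe is lysate of COS7 cells overexpressing human LULL1; score merges per-feature 667 nm fluorescence with signal-to-noise.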 To be noted: hLULL1 lysate binding, 635 nm fluorescence, higher = more signal.
Sequence of Torsin-1A-interacting protein 2 (Homo sapiens) (Q8NFQ8 whole entry, looked up): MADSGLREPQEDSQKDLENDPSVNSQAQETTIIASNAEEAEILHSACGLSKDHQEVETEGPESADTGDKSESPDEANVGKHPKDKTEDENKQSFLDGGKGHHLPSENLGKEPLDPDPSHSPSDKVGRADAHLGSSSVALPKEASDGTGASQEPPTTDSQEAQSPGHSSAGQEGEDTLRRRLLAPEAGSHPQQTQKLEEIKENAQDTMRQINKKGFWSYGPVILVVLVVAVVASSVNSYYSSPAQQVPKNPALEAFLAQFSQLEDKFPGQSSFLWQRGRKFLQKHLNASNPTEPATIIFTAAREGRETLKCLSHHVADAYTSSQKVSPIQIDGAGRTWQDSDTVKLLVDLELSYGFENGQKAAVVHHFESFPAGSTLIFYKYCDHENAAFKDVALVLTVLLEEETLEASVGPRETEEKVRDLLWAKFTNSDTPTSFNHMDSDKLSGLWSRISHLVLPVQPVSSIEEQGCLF
Assay [6] in a line: E. coli growth modulation, two-sided OD650, primary screen, E. coli filamentation project, strain DRC41, 24 h (AID 1093).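 Further: MC1000 strain lacking acrAB efflux and sulA so SOS filamentation is blocked; test concentration not given here.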 To be noted: OD650, 24 h, higher = more signal, called active from +8 up or from −8 down.
The nature of assay [7]: small-molecule microarray binders of probe aLefty2, primary screen, biochemical, biotinylated probe, 635/667 nm fluorescence (AID 1094).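 Further: score merges spot fluorescence near 667 nm with spot signal-to-noise ratio.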 The conditions noted are these: higher = more signal.
The subject of assay [8] is Noggin (protein binding on small-molecule microarray). Kind of assay: Noggin binders on small-molecule microarray, primary screen, biochemical, 635/667 nm fluorescence (AID 1095).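 Further: score merges 667 nm feature fluorescence with signal to noise over triplicate slides.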 To be noted: 635 nm fluorescence, higher = more signal.
Assay [9] deals with Neurogenic locus notch homolog protein 3 (Homo sapiens) (UniProt Q9UM47). Kind of assay: NOTCH3 binders on small-molecule microarray, primary screen, biochemical, 635/667 nm fluorescence (AID 1096). The conditions noted are these: NOTCH3 binding, 635 nm fluorescence, higher = more signal.
Sequence of Neurogenic locus notch homolog protein 3 (Homo sapiens) (Q9UM47 whole entry, looked up): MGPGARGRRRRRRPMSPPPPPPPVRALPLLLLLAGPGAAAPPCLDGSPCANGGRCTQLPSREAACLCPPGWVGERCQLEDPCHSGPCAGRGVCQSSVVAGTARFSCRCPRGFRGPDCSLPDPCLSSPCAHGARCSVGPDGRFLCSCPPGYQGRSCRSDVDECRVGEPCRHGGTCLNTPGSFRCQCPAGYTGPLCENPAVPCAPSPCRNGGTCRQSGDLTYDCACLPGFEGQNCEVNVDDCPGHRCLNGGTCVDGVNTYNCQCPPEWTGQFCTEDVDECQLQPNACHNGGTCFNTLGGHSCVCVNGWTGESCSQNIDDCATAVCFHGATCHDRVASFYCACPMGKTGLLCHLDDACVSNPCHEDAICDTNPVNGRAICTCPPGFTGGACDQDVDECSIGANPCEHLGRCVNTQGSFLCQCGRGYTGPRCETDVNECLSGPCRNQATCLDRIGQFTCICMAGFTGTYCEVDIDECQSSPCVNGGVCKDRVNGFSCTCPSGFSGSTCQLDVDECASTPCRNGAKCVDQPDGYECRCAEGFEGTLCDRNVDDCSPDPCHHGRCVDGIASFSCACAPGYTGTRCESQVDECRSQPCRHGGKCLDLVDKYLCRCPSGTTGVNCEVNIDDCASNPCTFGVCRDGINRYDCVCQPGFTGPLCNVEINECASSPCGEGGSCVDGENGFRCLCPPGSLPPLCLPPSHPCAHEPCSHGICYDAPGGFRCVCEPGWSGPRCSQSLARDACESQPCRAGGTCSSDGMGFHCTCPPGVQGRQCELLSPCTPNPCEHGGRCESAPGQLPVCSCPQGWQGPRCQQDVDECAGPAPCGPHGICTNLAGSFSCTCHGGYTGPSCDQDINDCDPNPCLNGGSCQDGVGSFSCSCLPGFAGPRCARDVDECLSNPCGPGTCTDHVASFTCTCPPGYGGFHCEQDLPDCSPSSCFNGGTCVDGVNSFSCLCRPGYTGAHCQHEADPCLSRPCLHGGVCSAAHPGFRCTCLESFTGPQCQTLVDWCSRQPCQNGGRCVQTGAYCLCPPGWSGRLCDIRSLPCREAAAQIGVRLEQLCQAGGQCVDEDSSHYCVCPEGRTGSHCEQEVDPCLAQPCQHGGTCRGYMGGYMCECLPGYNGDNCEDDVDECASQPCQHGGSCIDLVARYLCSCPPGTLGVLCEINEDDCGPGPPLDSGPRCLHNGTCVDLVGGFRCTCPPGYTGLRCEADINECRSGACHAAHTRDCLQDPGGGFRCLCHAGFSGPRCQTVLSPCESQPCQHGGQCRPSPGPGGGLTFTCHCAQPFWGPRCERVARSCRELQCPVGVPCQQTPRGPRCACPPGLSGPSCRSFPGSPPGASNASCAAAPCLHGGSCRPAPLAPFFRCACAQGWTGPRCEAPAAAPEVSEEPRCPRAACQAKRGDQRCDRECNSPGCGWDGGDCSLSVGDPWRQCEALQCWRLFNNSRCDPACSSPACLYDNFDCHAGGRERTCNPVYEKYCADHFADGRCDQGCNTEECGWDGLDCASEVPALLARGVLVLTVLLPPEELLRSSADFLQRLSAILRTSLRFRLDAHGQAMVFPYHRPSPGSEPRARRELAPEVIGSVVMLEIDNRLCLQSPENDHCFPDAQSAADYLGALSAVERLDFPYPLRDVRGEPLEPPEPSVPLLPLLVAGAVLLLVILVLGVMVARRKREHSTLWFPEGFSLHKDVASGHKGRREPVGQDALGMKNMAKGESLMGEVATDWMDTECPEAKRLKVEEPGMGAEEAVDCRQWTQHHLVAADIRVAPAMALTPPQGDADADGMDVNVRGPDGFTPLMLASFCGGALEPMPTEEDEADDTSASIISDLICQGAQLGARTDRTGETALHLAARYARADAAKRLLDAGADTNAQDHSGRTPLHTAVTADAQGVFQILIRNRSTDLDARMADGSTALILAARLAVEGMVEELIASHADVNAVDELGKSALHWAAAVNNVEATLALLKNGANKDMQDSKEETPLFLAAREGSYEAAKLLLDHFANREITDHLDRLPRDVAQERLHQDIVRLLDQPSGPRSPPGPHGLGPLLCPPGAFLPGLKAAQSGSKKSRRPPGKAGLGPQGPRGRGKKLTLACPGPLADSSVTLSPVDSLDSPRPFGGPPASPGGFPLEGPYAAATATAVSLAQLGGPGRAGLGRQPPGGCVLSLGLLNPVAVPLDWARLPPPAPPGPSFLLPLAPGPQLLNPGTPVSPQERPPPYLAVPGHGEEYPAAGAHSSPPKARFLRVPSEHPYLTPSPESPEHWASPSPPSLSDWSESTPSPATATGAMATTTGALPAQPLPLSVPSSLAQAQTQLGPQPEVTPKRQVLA
A short description of assay [10]: small-molecule microarray binders of probe aEGFR, primary screen, biochemical, biotinylated probe, 635/667 nm fluorescence (AID 1097).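 Further: probe is a biotinylated anti-EGFR antibody binding compounds printed on slides; score combines fluorescence near 667 nm and signal to noise of each spot.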 The conditions noted are these: higher = more signal.
The test system of assay [11] is Plasmodium falciparum Sir2 (PF13_0152, Sir2A). Kind of assay: pfSir2 binders on small-molecule microarrays, primary screen, biochemical, small-molecule microarray, 635 nm fluorescence (AID 1098).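 Further: score merges spot fluorescence intensity with its signal-to-noise ratio.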 The conditions noted are these: small-molecule microarray binding, fluorescence 635 nm; higher = more signal.
The nature of assay [12]: small-molecule microarray binders of probe aDKK1, primary screen, biochemical, biotinylated probe, 635/667 nm fluorescence (AID 1099).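 Further: score merges 667nm spot fluorescence with signal to noise across triplicate slides; reference of the scale not given here.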 To be noted: higher = more signal.
A short description of assay [13]: small-molecule microarray binders of probe aCHRDL2, primary screen, biochemical, biotinylated probe, 635/667 nm fluorescence (AID 1100). To be noted: higher = more signal.
The nature of assay [14]: splicing luciferase reporter signal modulators, primary screen, spliceosome inhibition project, cell-based, HEK293, splice +/- reporter (AID 1101).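 Further: HEK293 cells carrying a splicing-competent luciferase reporter gene; test concentration not given here.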 To be noted: luminescence, 24 h, higher = more signal, called active from +8 up or from −8 down. On the technique in general: A reporter such as luciferase makes a cellular process visible.
In assay [15] the target is Fibroblast growth factor 10 (Homo sapiens) (UniProt O15520). Kind of assay: FGF10 binders on small-molecule microarrays, primary screen, biochemical, small-molecule microarray, 635 nm fluorescence (AID 1102). To be noted: FGF10 binding, fluorescence 635 nm, higher = more signal.
Sequence of Fibroblast growth factor 10 (Homo sapiens) (O15520 whole entry, looked up): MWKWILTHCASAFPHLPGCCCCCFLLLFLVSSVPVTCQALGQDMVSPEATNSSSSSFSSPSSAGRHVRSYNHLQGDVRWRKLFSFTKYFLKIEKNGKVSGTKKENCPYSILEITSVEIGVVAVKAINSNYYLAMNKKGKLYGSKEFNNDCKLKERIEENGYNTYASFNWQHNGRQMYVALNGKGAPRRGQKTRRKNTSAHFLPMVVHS
For assay [16], the system named is glycogen synthase kinase-3 (GSK3A per assay name; protocol says GSK3B). Kind of assay: GSK3 binders on small-molecule microarrays, primary screen, biochemical, small-molecule microarray, 635 nm fluorescence, GSK3A (AID 1103). Further: the record names both GSK3A and GSK3B. To be noted: small-molecule microarray binding, fluorescence 635 nm; higher = more signal.
In assay [17] the target is Epidermal growth factor receptor (Homo sapiens) (UniProt P00533). Kind of assay: EGFR binders on small-molecule microarrays, primary screen, biochemical, small-molecule microarray, 635 nm fluorescence (AID 1104).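 Further: score merges 667 nm emission intensity with spot signal to noise over triplicate slides.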 The conditions noted are these: EGFR binding, higher = more signal.
Sequence of Epidermal growth factor receptor (Homo sapiens) (P00533 whole entry, looked up): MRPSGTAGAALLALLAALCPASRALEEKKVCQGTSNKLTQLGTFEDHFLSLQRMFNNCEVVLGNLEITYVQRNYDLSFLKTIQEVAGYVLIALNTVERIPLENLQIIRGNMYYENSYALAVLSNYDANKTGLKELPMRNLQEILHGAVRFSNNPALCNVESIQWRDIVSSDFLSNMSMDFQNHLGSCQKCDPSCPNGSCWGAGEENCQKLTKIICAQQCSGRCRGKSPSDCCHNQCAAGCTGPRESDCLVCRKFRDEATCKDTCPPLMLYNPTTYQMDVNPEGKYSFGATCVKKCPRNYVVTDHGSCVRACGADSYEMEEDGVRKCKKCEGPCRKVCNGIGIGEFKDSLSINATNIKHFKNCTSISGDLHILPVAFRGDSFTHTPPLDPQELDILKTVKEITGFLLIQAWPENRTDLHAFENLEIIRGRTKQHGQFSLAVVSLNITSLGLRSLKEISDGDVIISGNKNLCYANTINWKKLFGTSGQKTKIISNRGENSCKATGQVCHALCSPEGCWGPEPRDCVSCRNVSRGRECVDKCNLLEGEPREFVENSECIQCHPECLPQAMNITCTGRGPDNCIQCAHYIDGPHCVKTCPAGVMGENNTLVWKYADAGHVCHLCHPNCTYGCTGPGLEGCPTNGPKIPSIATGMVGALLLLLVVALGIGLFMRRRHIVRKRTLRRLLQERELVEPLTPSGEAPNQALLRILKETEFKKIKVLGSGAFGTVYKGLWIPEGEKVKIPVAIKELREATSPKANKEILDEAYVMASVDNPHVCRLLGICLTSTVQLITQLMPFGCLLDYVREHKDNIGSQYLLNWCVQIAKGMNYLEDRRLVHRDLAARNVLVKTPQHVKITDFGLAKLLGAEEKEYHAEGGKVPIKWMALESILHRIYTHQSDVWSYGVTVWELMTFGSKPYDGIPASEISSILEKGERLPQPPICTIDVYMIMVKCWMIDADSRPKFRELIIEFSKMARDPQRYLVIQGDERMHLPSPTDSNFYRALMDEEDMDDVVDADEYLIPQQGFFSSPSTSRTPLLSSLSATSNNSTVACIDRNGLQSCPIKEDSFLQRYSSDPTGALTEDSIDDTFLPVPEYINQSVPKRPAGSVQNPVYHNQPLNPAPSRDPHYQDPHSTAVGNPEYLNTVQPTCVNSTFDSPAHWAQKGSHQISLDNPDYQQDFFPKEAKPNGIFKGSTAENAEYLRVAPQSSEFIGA
The target in assay [18] is Follistatin-related protein 3 (Homo sapiens) (UniProt O95633). In words: FSTL3 binders on small-molecule microarrays, primary screen, biochemical, small-molecule microarray, 635 nm fluorescence (AID 1105).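 Further: score merges emission near 667 nm and signal to noise per printed spot across three slides.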 To be noted: FSTL3 binding, higher = more signal.
Sequence of Follistatin-related protein 3 (Homo sapiens) (O95633 whole entry, looked up): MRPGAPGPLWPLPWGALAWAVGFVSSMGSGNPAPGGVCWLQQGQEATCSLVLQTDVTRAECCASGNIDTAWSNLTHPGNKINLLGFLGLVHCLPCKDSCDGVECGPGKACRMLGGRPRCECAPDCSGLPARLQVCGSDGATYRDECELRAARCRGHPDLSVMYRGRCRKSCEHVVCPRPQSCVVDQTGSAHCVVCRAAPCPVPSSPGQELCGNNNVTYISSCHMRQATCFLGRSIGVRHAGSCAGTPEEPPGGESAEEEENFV
The target in assay [19] is Dickkopf-related protein 1 (Homo sapiens) (UniProt O94907). Kind of assay: DKK1 binders on small-molecule microarrays, primary screen, biochemical, small-molecule microarray, 635 nm fluorescence scan (AID 1106).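 Further: score merges emission near 667 nm with signal to noise over three replicate slides.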 The conditions noted are these: DKK1 binding, higher = more signal.
Sequence of Dickkopf-related protein 1 (Homo sapiens) (O94907 whole entry, looked up): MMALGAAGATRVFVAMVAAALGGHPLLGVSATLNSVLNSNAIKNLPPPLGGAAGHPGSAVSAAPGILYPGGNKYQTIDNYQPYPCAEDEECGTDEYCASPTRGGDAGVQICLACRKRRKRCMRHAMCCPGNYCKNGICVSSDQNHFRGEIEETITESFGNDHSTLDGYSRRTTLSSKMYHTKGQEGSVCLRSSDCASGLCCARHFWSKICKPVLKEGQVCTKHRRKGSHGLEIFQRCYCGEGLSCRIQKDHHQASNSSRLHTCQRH
For assay [20], the system named is Inhibin beta A chain (activin A). Kind of assay: INHBA (activin A) binders on microarrays, primary screen, biochemical, small-molecule microarray, 635 nm fluorescence scan (AID 1107).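 Further: mouse activin A protein probed at 4.33 µg/mL on printed slides; score merges bound-protein fluorescence near 667 nm with spot signal-to-noise.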 The conditions noted are these: small-molecule microarray binding, higher = more signal.

Calls of active or inactive are those of the source.

As to `O=C1C[C@@H](O)[C@@H](O)[C@@H]2[C@@H]3C(=O)N(c4cccc(Oc5ccccc5)c4)C(=O)[C@@H]3CC[C@@H]12`, the composite z-score in [1] was 0.766; in assay [5], 1.42; in [7], -0.177; in assay [8], 0.468; in [9], 1.09; in assay [10], 0.126. Further, the composite z-score in assay [11] is 0.87; in assay [12] it was -0.0115; in [13] it was -0.464; in [15] it was 0.806; in assay [16] it was 0.655; in [17] it was 0.387. In addition, the composite z-score was 0.925 in [18], 0.987 in assay [19] and -0.0789 in [20]. In addition, the z-score in [2] is -0.336 (inactive); in assay [3], -0.444 (inactive); in assay [4] it was -0.622 (inactive); in assay [6], 0.185 (inactive); in assay [14], 0.0249 (inactive).
For `COC(=O)C1=CCC(c2cccc(Cl)c2)O1` (stereo not given), the composite z-score is 0.0357 in assay [1]; 1.82 in assay [5]; -0.043 in [7]; -0.485 in assay [8]; -0.223 in assay [9]; -0.106 in [10]. Moreover, the composite z-score in assay [11] is 1.15; in assay [12], -0.138; in [13] it was 0.381; in assay [15], 0.044; in assay [16], -0.842; in assay [17] it was -0.412. In addition, the composite z-score in assay [18] is -0.578; in [19], -0.476; in [20], 1.09. In addition, the z-score in assay [2] is -1.6 (inactive); in assay [3] it was -1.54 (inactive); in assay [4] it was 4.34 (inactive); in [6], -0.215 (inactive); in assay [14], -1.15 (inactive).
`O=C1C[C@]2(c3ccc([N+](=O)[O-])cc3)C(=O)N(CCN3CCOCC3)c3cc(CO)ccc3[C@H]2N1CC12CC3CC(CC(C3)C1)C2`: the composite z-score in assay [1] was -0.286; in assay [5] it was 1.81; in assay [7], 0.0023; in assay [8], -0.323; in assay [9], 0.111; in [10], -0.156. Moreover, the composite z-score in assay [11] is 0.39; in [12], 0.398; in [13], 0.793; in assay [15], -0.629; in [16] it was 0.163; in [17] it was -1. For the same compound, the composite z-score was -0.258 in [18], -1.22 in assay [19] and 0.6 in assay [20]. The z-score in [2] was -1.31 (inactive); in assay [3], -0.324 (inactive); in assay [4] it was -2.77 (inactive); in assay [6] it was 0.679 (inactive); in [14], 0.14 (inactive).
Consider `C[C@@H]1C=CCC(=O)OC[C@H](C)C(=O)N2CCC[C@H]2C(=O)OC1`, for which the composite z-score was 1.54 in assay [1]; 0.0414 in assay [5]; -0.0971 in assay [7]; 1.7 in assay [8]; 0.677 in [9]; 0.228 in assay [10]. The composite z-score is 1.12 in assay [11]; -0.457 in [12]; -0.769 in [13]; 0.825 in assay [15]; 1.21 in assay [16]; 1.26 in assay [17]. The composite z-score in assay [18] was 0.829; in assay [19], 2.21; in assay [20], -1.04. The z-score in assay [2] was -0.407 (inactive); in [3], 0.334 (inactive); in [4], 0.356 (inactive); in assay [6], 0.325 (inactive); in [14], -0.479 (inactive).
Turning to `CO[C@@H]1COC(=O)CC=C[C@@H](C)[C@@H]2C=C[C@H](O)[C@@H](COC(=O)[C@H](C)NC(=O)CC=C[C@H]1C)O2`, the composite z-score in [1] was 1.54; in [5], -0.75; in [7], -0.212; in assay [8], 1.42; in assay [9], 0.868; in assay [10] it was 0.0231. Moreover, the composite z-score in assay [11] was 1.46; in assay [12], -0.308; in assay [13], -1.09; in [15], 0.441; in [16], 0.674; in [17], 1.04. Moreover, the composite z-score was determined as 1.03 in assay [18], 1.28 in assay [19] and 0.578 in [20]. Besides, the z-score in assay [2] was -0.653 (inactive); in assay [3] it was -0.465 (inactive); in assay [4] it was -1.36 (inactive); in assay [6] it was 0.0967 (inactive); in assay [14], -1.09 (inactive).
For `CCCCCN1CC=CC23O[C@@H]4C=CCOC(=O)[C@@H]4[C@H]2C(=O)N(C(CO)C(C)C)[C@@H]3C1=O` (stereo not given in full), the composite z-score in assay [1] is -0.266; in assay [5], -1.52; in assay [7], -0.166; in assay [8], -0.433; in assay [9] it was 0.247; in [10] it was -0.234. Further, the composite z-score in assay [11] was 0.745; in [12], -0.183; in assay [13], 0.0134; in assay [15], -0.512; in [16] it was -0.786; in assay [17] it was -1.07. Moreover, the composite z-score in assay [18] is -0.472; in assay [19] it was -0.426; in assay [20], 0.712. For the same compound, the z-score was 0.403 (inactive) in assay [2]; 0.195 (inactive) in [3]; 0.972 (inactive) in [4]; 0.869 (inactive) in assay [6]; 0.253 (inactive) in [14].
Regarding `COC(=O)c1c(CC[C@@H](CO)NC(=O)N[C@H](Cc2ccccc2)Cn2cc(-c3ccccc3N)nn2)oc(C(C)=O)c1C(=O)OC`, the composite z-score in [1] worked out at 1.19; in assay [5] it was 1.05; in [7], 0.323; in assay [8], 0.173; in assay [9], 0.492; in assay [10] it was 0.195. Further, the composite z-score in assay [11] was 0.326; in assay [12], 0.759; in assay [13], 0.886; in [15], 0.865; in [16], 0.355; in assay [17], -0.165. Besides, the composite z-score in assay [18] is 0.204; in assay [19], -0.299; in assay [20], 0.95. Moreover, the z-score was -0.231 (inactive) in [2]; -1.15 (inactive) in assay [3]; 0.2 (inactive) in assay [4]; 0.382 (inactive) in [6]; 0.433 (inactive) in assay [14].
For `O=C(NN=C1C[C@@H](O)[C@@H](O)[C@@H]2[C@@H]3C(=O)N(c4cccc(Oc5ccccc5)c4)C(=O)[C@@H]3CC[C@@H]12)OCc1ccccc1`, the composite z-score was 0.633 in assay [1]; 1.46 in assay [5]; -0.0345 in [7]; 0.635 in [8]; 0.0096 in assay [9]; -0.124 in assay [10]. Further, the composite z-score is 0.0165 in assay [11]; 0.182 in assay [12]; 0.548 in assay [13]; 0.353 in assay [15]; -0.54 in assay [16]; 0.152 in assay [17]. In addition, the values for the composite z-score in assay [18], in assay [19] and in assay [20] were -0.112, 0.155 and 0.229, respectively. Besides, the z-score in [2] is 0.909 (inactive); in assay [3], 0.588 (inactive); in [4], 0.281 (inactive); in assay [6], 0.108 (inactive); in assay [14], 0.538 (inactive).
Turning to `CO[C@@H]1COC(=O)CC=C[C@@H](C)[C@H](OC)COC(=O)[C@H](COCc2ccccc2)NC(=O)CC=C[C@H]1C`, the composite z-score in assay [1] is 0.234; in [5], -1.32; in [7], -0.185; in assay [8], 0.846; in assay [9], -0.778; in assay [10], -0.231. Besides, the composite z-score in [11] was 1.56; in [12] it was -0.516; in [13], -1.15; in [15] it was 0.303; in assay [16], -0.112; in [17], 0.461. In addition, the values for the composite z-score in assay [18], in assay [19] and in assay [20] were 0.689, 0.444 and 1.87, respectively. For the same compound, the z-score was 0.122 (inactive) in [2]; -0.556 (inactive) in assay [3]; -0.0857 (inactive) in assay [4]; 0.024 (inactive) in assay [6]; 0.0688 (inactive) in assay [14].

Values taken from PubChem BioAssay.
